Results filed as inconclusive are left out. The source made the active and inactive calls. The call rests on the fitted dose curve; in most records, active means well fitted inhibition curve with a large enough effect; inconclusive means small, poorly fitted or top-dose-only effect; inactive means no such curve, though single readings can be large or run the other way.
Test: Primary qHTS for small molecule stabilizers of the endoplasmic reticulum resident proteome: Secreted ER Calcium Modulated Protein (SERCaMP) assay (AID 1508630)
Settings: SH-SY5Y GLuc-SERCaMP (Gaussia luciferase released on ER calcium loss) secretion, thapsigargin, luminescence; series mostly up to 38.4 µM; activity change, negative = inhibition: at the top concentration
In short: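 The SH-SY5Y reporter protocol was run at 3 concentrations up to 38.3 uM (primary) or 11 concentrations (follow-up): 16 h compound, 100 nM thapsigargin for 4 h, then extracellular luciferase luminescence.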
On the % scale 0 is the no-effect control and ±100 the full control effect.

| Structure (SMILES) | activity change, negative = inhibition |
| --- | --- |
| Cn1c2ccccc2c2c3c(c4c5ccccc5n(CCC#N)c4c21)CNC3=O | 0% (inactive) |
| CCOc1cc2ncc(C#N)c(Nc3ccc(F)c(Cl)c3)c2cc1NC(=O)C=CCN(C)C | 210% (inactive) |
| O=C(C=Cc1cccnc1)NCCCCC1CCN(C(=O)c2ccccc2)CC1 | -60.9% (inactive) |
| O=C(O)CO.[NH2-].[NH2-].[Pt+2] | 0% (inactive) |
| CCC[C@H](NC(=O)C(C#N)=Cc1cccc(Br)n1)c1ccccc1 | 410% (inactive) |
| COc1ccc(CC2SC(=O)NC2=O)cc1C(=O)NCc1ccc(C(F)(F)F)cc1 (stereo unspecified) | 0% (inactive) |
| Nc1ccn([C@@H]2O[C@H](CO)[C@H](O)C2(F)F)c(=O)n1 | 55.3% (inactive) |
| O=C(C=Cc1c(C(=O)O)[nH]c2cc(Cl)cc(Cl)c12)Nc1ccccc1 | 1.76% (inactive) |
| CCC1=C[C@@H]2CN(C1)Cc1c([nH]c3ccccc13)[C@@](C(=O)OC)(c1cc3c(cc1OC)N(C)[C@@H]1[C@@](O)(C(=O)OC)[C@H](OC(C)=O)[C@]4(CC)C=CCN5CC[C@]31[C@@H]54)C2 | 98.4% (inactive) |
| CC1(C)O[C@@H]2C[C@@H]3[C@H]4C[C@@H](F)C5=CC(=O)C=C[C@]5(C)[C@@]4(F)[C@@H](O)C[C@]3(C)[C@]2(C(=O)CO)O1 | 190% (inactive) |
| CS(=O)(=O)N1CCN(Cc2cc3nc(-c4cccc5[nH]ncc45)nc(N4CCOCC4)c3s2)CC1 | 0% (inactive) |
| C1=CCOCc2cc(ccc2OCCN2CCCC2)Nc2nccc(n2)-c2cccc(c2)OCC1 | 425% (inactive) |
| CN(C)CC=CC(=O)Nc1cc2c(Nc3ccc(F)c(Cl)c3)ncnc2cc1O[C@H]1CCOC1 | 270% (inactive) |
| COc1cc(C(C)C)c2c(c1)S(=O)(=O)N(COc1cc(=O)n3cccc(OCCN4CCCCC4)c3n1)C2=O | 0% (inactive) |
| Cc1cccc(C=NNc2cc(N3CCOCC3)nc(OCCc3ccccn3)n2)c1 | 0% (inactive) |
| Cc1[nH]c2ccccc2c1CCNCc1ccc(C=CC(=O)NO)cc1 | 13.2% (inactive) |
| COc1ccc(C=Cc2cc(OC)c(OC)c(OC)c2)cc1O | 5.88% (inactive) |
| C=C1C(=CC=C2CCCC3(C)[C@@H]([C@H](C)C=CC=CC(O)(CC)CC)CC[C@@H]23)C[C@@H](O)C[C@@H]1O (stereo partly specified) | 36.1% (inactive) |
| COc1cc2ncnc(Nc3ccc(F)c(Cl)c3)c2cc1NC(=O)C=CCN1CCCCC1 | 97.8% (inactive) |
| CC1(C)OC2=C(C(=O)c3ccccc3C2=O)[C@H](NCc2ccccc2)[C@H]1O | 42.4% (inactive) |
| CC(=O)SC[C@@H](C)C(=O)N1CCC[C@H]1C(=O)N[C@@H](Cc1ccccc1)C(=O)O | 151% (inactive) |
